The panel holds about 83,000 compounds, 20% with a hit somewhere; the sample as a whole holds those more often.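 Results are percent growth after 48 hours of single-concentration exposure. 100 means growth as in untreated cells, lower positive values show inhibition; negative values down to -100 show cell death.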 A number with no mark means an inactive call. The source made the active and inactive calls. How the source made its calls: active means growth percent below 10; inactive means the rest.
Legend:
Experiment in all cases: NCI-60 one-dose screen, 48 h (100 = growth as untreated, 0 = no growth, -100 = all killed)
Settings in all cases: 10 µM
NCI-H23 lung = system: NCI-H23 lung
NCI-H226 lung = system: NCI-H226 lung
NCI-H322M lung = system: NCI-H322M lung
HOP-62 NSCLC = system: HOP-62 NSCLC
NCI-H460 lung = system: NCI-H460 lung
HOP-92 NSCLC = system: HOP-92 NSCLC
NCI-H522 lung = system: NCI-H522 lung
A549/ATCC NSCLC = system: A549/ATCC NSCLC
786-0 renal = system: 786-0 renal
COLO 205 colon = system: COLO 205 colon

| SMILES | growth (NCI-H23 lung) | growth (NCI-H226 lung) | growth (NCI-H322M lung) | growth (HOP-62 NSCLC) | growth (NCI-H460 lung) | growth (HOP-92 NSCLC) | growth (NCI-H522 lung) | growth (A549/ATCC NSCLC) | growth (786-0 renal) | growth (COLO 205 colon) |
| --- | --- | --- | --- | --- | --- | --- | --- | --- | --- | --- |
| COc1ccc(N(C)c2cc(C#N)nc3ccccc23)cc1N | 9.56% (active) | 25.4% | 47.9% | 36.2% | 0.907% (active) | 58.1% | -25.9% (active) | 17.8% | 22.6% | -76.8% (active) |
| CN1CCN(c2ccc(C(=O)/C=C/c3cc(C(F)(F)F)ccc3Cl)cc2)CC1 | -95.3% (active) | -93% (active) | -94.8% (active) | -27.4% (active) | -46.6% (active) | -58.9% (active) | -60.4% (active) | -78.1% (active) | -83.1% (active) | -97% (active) |
| Cc1ccc(-c2ccc(SCC(=O)Nc3ccc(Cl)c(C(F)(F)F)c3)nn2)cc1 | 30% | 65.6% | 90.1% | 30% | 13.8% | 72.7% | -1.27% (active) | 40.4% | 35.1% | -11% (active) |
| CCOC(=O)CNC(=O)CN(Cc1ccccc1)C(=O)[C@@]1(C)CCC[C@]2(C)[C@H]3CC4C(C(C)C)=C[C@]3(CC[C@H]21)[C@@H]1C(=O)CCC(=O)[C@H]41 | 48.9% | 49.3% | 86.5% | 92.3% | 65% | 80.5% | 36.7% | 65% | 78.1% | 79.4% |
| CC(=C(c1ccc(OCCCN(C)C)cc1)c1ccc(OCCCN(C)C)cc1)c1ccccc1 | -97.9% (active) | -81.5% (active) | -100% (active) | -90.5% (active) | 3.15% (active) | -76.4% (active) | -84.6% (active) | -73.1% (active) | -44% (active) | -85.9% (active) |
| C[C@H]1[C@H](C)CC[C@]2(COC(=O)CCC(=O)NCC#CCN3CCNCC3)CC[C@]3(C)C(=CC[C@@H]4[C@@]5(C)CCCNC(C)(C)[C@@H]5CC[C@]43C)[C@H]12 | 44.1% | 75.6% | 77.2% | 60.8% | 9.64% (active) | 14.4% | 59% | 51.6% | 55.1% | -76.9% (active) |
| COc1ccsc1/C=N/NC(=O)c1[nH]c2ccc(Br)cc2c1-c1ccccc1 | 9.07% (active) | 17.2% | 34.3% | 26.3% | 0.114% (active) | -5.64% (active) | -34.4% (active) | 11.7% | 1.8% (active) | -32.4% (active) |
| O=C(Nc1cccc(C(F)(F)F)c1)c1cncc(C#Cc2cnc3cccnn23)c1 | 12.7% | 27.1% | 71.6% | 33.7% | 70.7% | 7.14% (active) | 54.9% | 63% | 40.1% | 82.3% |
| C=C1CCC2C3(C)COC(c4cccc(F)c4)OC3CCC2(C)C1CC(O)C1=CCOC1=O (stereo not given) | 82.9% | 73.1% | 90.4% | 88.7% | 82.2% | 76.4% | 23.9% | 80.3% | 41.1% | 60.7% |
| CC1=C2C(=C[C@@](C)(COCOCCCl)[C@@H]2O)C(=O)[C@](C)(O)C12CC2 | -81.7% (active) | -39.2% (active) | -18.2% (active) | -51.1% (active) | -11% (active) | -14.6% (active) | -74.4% (active) | -1.86% (active) | -36.2% (active) | -73.7% (active) |
| CN(C)CCNC(=O)OCCCCOc1cc(O)c2c(=O)cc(-c3ccccc3)oc2c1 | -2.08% (active) | 12.1% | -31.2% (active) | 2.14% (active) | -33.9% (active) | -42.6% (active) | -77% (active) | 4.88% (active) | -34.5% (active) | -46.4% (active) |
| O=C1NC(=NC23CC4CC(CC(C4)C2)C3)N/C1=C\c1ccc2ncoc2c1 | -49.7% (active) | 21.4% | 3.73% (active) | 13.2% | 13.7% | 15.3% | -17.3% (active) | 10% | 14.4% | -34.4% (active) |
| O=[N+]([O-])c1ccc(-c2nc(-c3ccccc3)c(-c3ccccc3)n2-c2ccc(S(=O)(=O)Nc3ncccn3)cc2)cc1 | 23.9% | 27.7% | 65.7% | 61.9% | 31.3% | 5.67% (active) | 69.4% | 60% | 35.9% | 125% |
